Compounds with a hit are over-represented: about 5.4% of the library has one in this group of screens.
HSF1 inhib = HSF1 inhibition. 300,000 compounds, 0.77% hits. AID 2098. activity change, negative = inhibition, % at 7.5 µM (by protocol). NIH3T3-HGL HSE-luciferase, MG132-induced, luminescence 8 h; hits give low values;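 active means more than half of replicate wells show activity change below -50%, luminescence cut by over half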;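 further: luciferase reports HSF-1 transcriptional activity via heat shock element; 0% = median of DMSO wells and -100% = zero luminescence signal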
NR0B1 inh = inhibitors of human orphan nuclear receptor DAX1 (NR0B1). 340,000 compounds, 0.99% hits. HEK293 Gal4-DAX1 luciferase reporter, luminescence. P51843. inhibition, % at 6.75 µM;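 active means inhibition above the mean over all tested compounds plus 3 SD, cut at about 4.2% in these data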;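 further: 0% = DAX1-transfected cells with DMSO and 100% = empty-vector control cells with DMSO; inhibition shows as a rise in luminescence from relieved DAX1 repression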
AHR act = activators of human aryl hydrocarbon receptor | P35869 | AHR-responsive luciferase reporter cells, luminescence | activation, % at 5 µM | 320,000 compounds, 2.5% hits | AID 2796; in the data active means activation above about 47%;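 further: 0% = vehicle wells and 100% = reference agonist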
Target sequence (P35869 whole entry, looked up): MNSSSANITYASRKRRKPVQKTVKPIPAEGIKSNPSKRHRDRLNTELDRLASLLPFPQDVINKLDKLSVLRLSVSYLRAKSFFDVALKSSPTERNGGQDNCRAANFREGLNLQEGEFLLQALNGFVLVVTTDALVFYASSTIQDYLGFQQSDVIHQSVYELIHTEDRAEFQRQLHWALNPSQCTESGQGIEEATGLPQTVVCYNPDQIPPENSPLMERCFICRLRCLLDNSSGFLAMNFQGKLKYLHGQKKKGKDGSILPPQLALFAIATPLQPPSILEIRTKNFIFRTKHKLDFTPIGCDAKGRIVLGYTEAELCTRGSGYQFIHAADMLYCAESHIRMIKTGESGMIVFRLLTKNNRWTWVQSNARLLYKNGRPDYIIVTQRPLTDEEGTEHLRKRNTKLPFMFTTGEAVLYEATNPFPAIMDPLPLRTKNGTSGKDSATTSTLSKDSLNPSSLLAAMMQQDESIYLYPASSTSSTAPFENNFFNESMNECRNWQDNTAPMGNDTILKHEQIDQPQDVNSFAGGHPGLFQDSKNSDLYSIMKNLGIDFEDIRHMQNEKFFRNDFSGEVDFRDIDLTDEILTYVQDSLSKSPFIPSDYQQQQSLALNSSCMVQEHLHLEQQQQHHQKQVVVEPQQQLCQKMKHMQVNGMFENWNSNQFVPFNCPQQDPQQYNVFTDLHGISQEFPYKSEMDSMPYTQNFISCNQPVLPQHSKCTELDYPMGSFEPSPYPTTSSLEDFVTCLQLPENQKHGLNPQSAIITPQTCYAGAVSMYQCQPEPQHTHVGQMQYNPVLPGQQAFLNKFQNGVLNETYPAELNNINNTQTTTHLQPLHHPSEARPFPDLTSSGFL
FXN GAA850 act = activators of GAA850 frataxin (FXN) promoter | HEK293 lucGAA850 FXN promoter luciferase reporter, 24 h; percent of 10 µM SAHA response | activation, % at 6 µM | 360,000 compounds, 0.56% hits | AID 540364;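 active means activation above the average of all compounds screened plus 3 SD, cutoff fixed separately per campaign, cut at about 7.5% in these data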;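 further: 0% = DMSO wells and 100% = 10 µM SAHA wells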
HSF1 activator = increases HSF-1 driven luciferase reporter signal. activation, % at 9 µM. NIH3T3-HGL HSF-1 luciferase reporter, MG132, 8 h; 100% = twice DMSO control signal. 300,000 compounds, 1.7% hits;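 active means mean replicate activation of at least 50% with a set share of replicates each reaching 50%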;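 further: 0% = median of the neutral control wells and 100% = twice that signal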
* marks the source's active call; other numbers are inactive results; . = no result given.

SMILES	HSF1 inhib	NR0B1 inh	AHR act	FXN GAA850 act	HSF1 activator
COc1ccc(/C=N/NC(=O)CCn2c3ccccc3c3ccccc32)cc1OC	2.0	0.3	68.5*	2.0	-5.0
Cc1ccc(CNC(=O)COC(=O)c2ccc(S(=O)(=O)NCc3ccco3)cc2)cc1	.	0.3	-1.8	2.4	.
Cc1cc(OCC(O)CN2CCCC2)cc(C)c1Cl (stereo not given)	-3.4	0.6	1.6	0.9	-3.0
Cc1nnc(NC(=O)c2csc3c2CCCC3)s1	-0.5	.	55.2*	.	-0.2
S=C(NCCc1ccccc1)N1CCN(Cc2ccc(Cl)c(Cl)c2)CC1	-62.2*	-1.2	2.2	2.8	-69.9
O=C(Nc1nnc(-c2ccccc2F)s1)c1cccnc1	10.8	5.1*	12.5	2.1	25.9
O=C(CSC(=S)N1CCCCC1)Nc1ncc2c(n1)CCCC2=O	-52.1*	0.9	0.9	1.1	-58.8
CCn1c(SCC(=O)Nc2ccc(OC)c(S(=O)(=O)N3CCCCC3)c2)nnc1C1CC1	.	-1.4	.	1.5	.
NS(=O)(=O)c1ccc(CNC(=O)c2cc(=O)c3ccccc3o2)cc1	3.4	0.5	5.9	-1.6	-2.1
O=C(CCC(=O)Nc1ccc(Cl)cc1Cl)NNC(=O)Nc1ccccc1	11.0	2.1	0.6	0.2	28.2
Clc1ccc(Cn2ccc3ccccc32)cn1	-0.1	6.0*	25.8	1.9	5.7
COc1ccccc1C(=O)NCc1nnc(SCC(=O)Nc2nccs2)n1C	0.4	8.3*	12.6	1.0	-0.4
CCS/C(N)=N/N=C/c1cc(C)ccc1O	19.9	0.4	1.3	3.1	34.5
CCC(C)n1c(SCC(=O)NC(=O)Nc2ccc3c(c2)OCCO3)nc2ccccc2c1=O (stereo not given)	24.1	0.2	-0.6	-0.1	53.9*
COc1cc(OC)c2c(=O)cc(-c3cccnc3)oc2c1	8.9	-0.8	62.2*	1.9	35.8
O=C(NNC(=S)Nc1cccc(Cl)c1)c1ccccc1	27.4	1.1	0.9	4.9	28.7
CC(=O)Nc1nc2cc3c(cc2s1)OCCO3	15.1	1.3	6.0	6.5	26.7
Cn1nc(CC(=O)N2CCN(c3ccccc3)CC2)c2ccccc2c1=O	-0.5	0.3	2.7	0.4	-0.1
Cc1ccc(-c2nc3ccc([N+](=O)[O-])cc3[nH]2)cc1	49.8	-2.4	0.3	1.4	60.7*
CCCSc1nnc(Sc2nnnn2-c2ccccc2)s1	109.3	-0.5	33.2	-7.7	123.0*
COC(=O)c1ccc2nc(Nc3nc4ccc(F)cc4s3)sc2c1	-89.3*	-5.0	-1.9	-7.0	-91.1
CN(C)c1ccc(NC(=O)Nc2cccc(Cl)c2)cc1	26.0	2.9	20.2	3.0	29.4
NC(=O)C1CCN(C(=O)C2c3ccccc3C(=O)N3CCc4ccccc4C23)CC1 (stereo not given)	-3.8	-0.5	60.9*	0.5	6.2
CCn1c(=O)cc(SCC(=O)N2CCN(C)CC2)c2ccccc21	32.6	1.0	4.1	-1.3	63.2*
COc1ccc(/C=C/C(=O)c2cc(F)ccc2OC(=O)c2ccccc2OC)cc1OC	64.1	-4.8	.	4.1	69.2*
SMILES	HSF1 inhib	NR0B1 inh	AHR act	FXN GAA850 act	HSF1 activator
CCOc1ccc(S(=O)(=O)NC(Cc2c[nH]c3ccccc23)C(=O)O)cc1 (stereo not given)	-5.2	1.3	17.9	0.8	-15.7
COc1ccc(Cl)cc1C(=O)Nc1cccc2ncccc12	11.7	-0.3	66.3*	0.8	24.0
CC(C)SC1=NC(C)(C)C=C(/C=C/c2ccc(Cl)cc2Cl)N1	57.1	-0.8	6.6	0.2	82.4*
CN(NC1OC(=O)c2ccccc21)c1ccc(C(F)(F)F)cc1[N+](=O)[O-] (stereo not given)	-59.2*	.	0.6	0.9	-69.3
COc1cc(SC)ccc1C(=O)Nc1ccc2c(c1)CCC2	61.0	4.0	41.0	4.6	92.5*
C=CCn1cnc2c(nnn2Cc2ccc(F)cc2)c1=O	2.0	4.6*	-0.4	1.3	-0.9
O=C1C(Nc2ccccc2)=C/C(=N/S(=O)(=O)c2cccs2)c2ccccc21	-94.3*	-6.0	14.6	-18.2	-95.1
Cc1cc(=O)n2nc(-c3ccc(C(F)(F)F)cc3)sc2n1	-69.7*	-0.1	-3.4	2.4	-76.0
CS(=O)CC(O)(c1ccc(F)cc1)C1CC1 (stereo not given)	.	1.2	.	0.7	.
